Compound activity as filed in PubChem BioAssay.
In the library only some 3% were active in any assay of this set; here they are far more common.
KAT2A inh = qHTS Assay for Inhibitors of GCN5L2 | Histone acetyltransferase KAT2A (Homo sapiens), Q92830 | GCN5L2 HAT assay, ThioGlo1 CoA-SH fluorescence | Potency, µM (series often up to 58.9 µM), for the others: at the top dose activity change, negative = inhibition, hits mostly inhibitors | actives 0.21% (n = 390,000) | AID 504327, 2011
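Titration-based screen in which CoA formation is detected via maleimide probe ThioGlo1 (50uM) turning fluorescent on thiol reaction; substrates H3(1-25) 75uM and acetyl-CoA 70uM, GCN5L2 20nM, 20 min incubation at room temperature.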
ALOX12 inh = Primary qHTS assay for inhibitors of human arachidonate 12S-lipoxygenase (ALOX12): Round 2; Polyunsaturated fatty acid lipoxygenase ALOX12 (Homo sapiens), P18054; purified 12hLO, xylenol orange hydroperoxide absorbance; Potency, µM (titrated, usually from 108 µM), for the others: top-dose activity change, negative = inhibition, actives largely listed as inhibitors; actives 1.1% (n = 580,000)
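Hydroperoxide product was detected by ferrous iron/xylenol orange as the 573 to 405 nm absorbance ratio. Arachidonic acid at 40 uM (final) was turned over for 30 min at room temperature by 150 nM human 12hLO, pH 7.0 Hepes buffer, after 15 min compound preincubation.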
PLK1 PBD block = qHTS for Inhibitors of PLK1-PDB (polo-like kinase 1 - polo-box domain): Primary Screen; Plk1 PBD binding of FITC phosphopeptide, fluorescence polarization; AID 720504, 2013; Potency, µM, for the others: max response, negative = inhibition, hits mostly inhibitors; Serine/threonine-protein kinase PLK1 (Homo sapiens), P53350; actives 2.8% (n = 360,000); further: series mostly up to about 57 µM; nearly all actives have a fitted effect of over 65% in size
VDR inhibitor = Inhibitors of the vitamin D receptor (VDR): qHTS | Vitamin D3 receptor (Homo sapiens), P11473 | VDR-SRC2-3 peptide fluorescence polarization, 2 h | Potency, µM, without a hit: max response, negative = inhibition, actives largely listed as inhibitors | actives 0.93% (n = 400,000) | AID 504847, 2011
Target sequence (P11473 whole entry, looked up): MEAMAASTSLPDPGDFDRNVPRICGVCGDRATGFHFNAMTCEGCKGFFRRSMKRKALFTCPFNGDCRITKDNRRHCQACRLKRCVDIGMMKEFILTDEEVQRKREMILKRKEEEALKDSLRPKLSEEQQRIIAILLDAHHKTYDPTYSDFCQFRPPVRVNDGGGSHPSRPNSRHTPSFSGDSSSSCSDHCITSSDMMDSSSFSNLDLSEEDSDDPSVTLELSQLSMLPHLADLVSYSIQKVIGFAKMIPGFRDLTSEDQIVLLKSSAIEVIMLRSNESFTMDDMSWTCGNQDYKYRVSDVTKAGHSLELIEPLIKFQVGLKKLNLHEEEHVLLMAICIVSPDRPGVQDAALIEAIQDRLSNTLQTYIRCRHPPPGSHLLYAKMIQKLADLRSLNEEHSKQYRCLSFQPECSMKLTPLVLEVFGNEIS
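Fluorescence polarization assay measuring small-molecule disruption of VDR binding to the coregulator peptide SRC2-3. Compounds were pin-transferred (23 nl) into the reagent mix and incubated 2 h at room temperature before reading.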
The depositor's hits bear a star; ! = a repeat was not active. The call rests on the fitted dose curve; in most records, active means well fitted curve in the direction sought with a large enough effect; inconclusive means small, poorly fitted or top-dose-only effect, or another doubt; inactive means no such curve, though single readings can be large; an effect the other way counts as inactive or inconclusive. On the % scale 0 is the no-effect control and ±100 the full control effect; potency means the concentration at half of the fitted maximal effect.

`N#C/C(=N/Nc1ccc(S(=O)(=O)N2CCOCC2)cc1)C(N)=O` gave KAT2A inh 0%, ALOX12 inh -14%, PLK1 PBD block -19% and VDR inhibitor -2%.
For Cc1cn2c(C(=O)c3ccccc3)c(-c3ccccc3)cc2cc1-c1ccccc1 the results were ALOX12 inh -18%.
`CSc1ccc(/C=C2\SC(=Nc3ccccc3)N(c3ccccc3)C2=O)cc1` gave ALOX12 inh 29%.
CC(C)c1ccc(C(=O)N2CCN(c3nc4ccccc4o3)CC2)cc1 was read as ALOX12 inh -4%.
For CCc1ccccc1NC(=O)Cc1c(C)nc2nc(-c3cccs3)nn2c1C the results were ALOX12 inh 29%.
Screening COc1ccc(-c2cn(-c3ccc(C)c(Cl)c3)c(=S)[nH]2)cc1OC returned KAT2A inh 2%, ALOX12 inh inconclusive, PLK1 PBD block 27µM* and VDR inhibitor 22%.
For O=C(/C=C/c1ccc(OC2CSC2)cc1)c1ccccc1 the results were KAT2A inh -16%, ALOX12 inh 8%, PLK1 PBD block 27µM* and VDR inhibitor inconclusive.
O=c1c2c([N+](=O)[O-])cc([N+](=O)[O-])cc2sn1Cc1ccccc1 was read as KAT2A inh 1.3µM*, ALOX12 inh 0.79µM*, PLK1 PBD block 0.75µM* and VDR inhibitor 22µM*.
For CCC(=O)Nc1ccc(C(=O)OCc2ccc(Cl)c(Cl)c2)cc1 the results were KAT2A inh 0%, ALOX12 inh -2%, PLK1 PBD block -4% and VDR inhibitor -9%.
For Nc1cc(-c2ccncc2)c[nH]c1=O the results were KAT2A inh 5%, ALOX12 inh -4%, PLK1 PBD block 30µM* and VDR inhibitor 20µM*.
`Fc1ccc(N/N=C/C=C/c2ccccc2)c(F)c1` gave KAT2A inh -3%, ALOX12 inh 40µM*, PLK1 PBD block -16% and VDR inhibitor -17%.
Screening CC(=O)NNC(=O)CN1C(=O)/C(=C/c2ccccc2)SC1=S returned KAT2A inh 18%, ALOX12 inh -8%, PLK1 PBD block -11% and VDR inhibitor -1%.
`CC(NC(=O)CCc1ncc(-c2ccc(F)cc2F)o1)c1ccc2c(c1)OCO2` (stereo not given) gave ALOX12 inh -18%.
`COC(=O)COc1ccc(-c2nccc(-c3ccc(Br)cc3)n2)cc1` gave KAT2A inh 1%, ALOX12 inh 6%, PLK1 PBD block 9.5µM* and VDR inhibitor 28µM*.
For COCc1nn2c3c(cnc2c1-c1ccccc1)C(=O)CC(c1ccccc1)C3 (stereo not given) the results were ALOX12 inh 0%.
CCOC(=O)N(C)OC(=O)Nc1ccc(Cl)c(Cl)c1 was read as KAT2A inh -7%, ALOX12 inh inconclusive, PLK1 PBD block 2.1µM* and VDR inhibitor -90%.
Screening Nc1ncc(Br)cc1S(=O)(=O)NCCC(=O)NCc1ccc(F)cc1 returned KAT2A inh -9%, ALOX12 inh -1%, PLK1 PBD block -14% and VDR inhibitor -14%.
CC(C)CN(C(=O)COC(=O)C1c2ccccc2Oc2ccccc21)C1CCS(=O)(=O)C1 (stereo not given) was read as KAT2A inh -4%, ALOX12 inh 0%, PLK1 PBD block -3% and VDR inhibitor 2%.
Cc1ccc(C)c(NC(=O)c2ccccc2O)c1 was read as KAT2A inh -7%, ALOX12 inh 0%, PLK1 PBD block 3.4µM* and VDR inhibitor inconclusive.
Screening Cc1ccccc1NC(=O)N1CCN(S(=O)(=O)c2ccccc2)CC1 returned KAT2A inh 11%, ALOX12 inh 8%, PLK1 PBD block 17µM* and VDR inhibitor -20%.
Screening Clc1ccc2c(NN=C3CCCC3)ccnc2c1 returned ALOX12 inh 7.9µM*.
`COc1ccc(/C=C2\Oc3ccccc3C2=O)cc1` gave KAT2A inh -20%, ALOX12 inh inconclusive, PLK1 PBD block -3% and VDR inhibitor -16%.
For COCCNC(=S)N1CCC2CC1c1cc(-c3ccc4c(c3)OCO4)ccc12 (stereo not given) the results were ALOX12 inh 28µM* and PLK1 PBD block -2%.
CCN(Cc1ccccc1)c1sc(S(=O)(=O)CC)nc1S(=O)(=O)c1ccc(C)cc1 was read as ALOX12 inh -25%.
`CCCCN(C)C(=O)Cc1c(OC)ccc2cc(Br)ccc12` gave KAT2A inh -2%, ALOX12 inh -20%, PLK1 PBD block 24µM* and VDR inhibitor 22µM*.
Cn1c(=O)[nH]c(=O)c2c1nc(SCCO)n2CC(O)COc1ccccc1 (stereo not given) was read as KAT2A inh -22%, ALOX12 inh inconclusive, PLK1 PBD block 24µM* and VDR inhibitor -7%.
`Cc1ccc(C)c(S(=O)(=O)N2CCCN(C)c3ccccc32)c1` gave ALOX12 inh -6%.
`Cc1nn(CCC(N)=S)c2nc(-c3cccs3)cc(C(F)(F)F)c12` gave KAT2A inh 1%, ALOX12 inh inconclusive, PLK1 PBD block 11µM* and VDR inhibitor inconclusive.
For CCc1nnc(NC(=O)c2nc(Cl)ccc2Cl)s1 the results were KAT2A inh -3%, ALOX12 inh 461%, PLK1 PBD block -11% and VDR inhibitor -8%.
Cc1nc2c(c(NCCc3cnn(-c4ccccc4)c3)n1)CCNCC2 was read as ALOX12 inh 84%.
Screening COc1ccc(C(=O)NC2=NCCS2)cc1 returned KAT2A inh -14%, ALOX12 inh inactive, PLK1 PBD block -7% and VDR inhibitor 17%.
Screening c1ccc(OCCCN2CCC(c3nc4ccccc4s3)CC2)cc1 returned ALOX12 inh 0.71µM*.
Screening CC1=NN2C(=N)/C(=C\c3ccc(SCc4ccccc4)o3)C(=O)N=C2S1 returned KAT2A inh -27%, ALOX12 inh 40µM*, PLK1 PBD block -28% and VDR inhibitor -14%.
CC(=O)NCc1ccc(S(=O)(=O)N2CCCN(C)CC2)cc1 was read as KAT2A inh 6%, ALOX12 inh 0%, PLK1 PBD block 3.8µM* and VDR inhibitor inconclusive.
COc1ccc(C(=O)/C=C/c2cc(C(=O)O)cc3c2OCOC3)c(O)c1 was read as KAT2A inh -30%, ALOX12 inh -24%, PLK1 PBD block -26% and VDR inhibitor inconclusive.
For O=c1cc(-c2ccccc2)n(S(=O)(=O)c2ccccc2)o1 the results were KAT2A inh -19%, ALOX12 inh 10µM*, PLK1 PBD block inconclusive and VDR inhibitor -29%.
`O=C(CCCC(=O)OCC(=O)c1cccs1)Nc1ccc(Oc2ccccc2)cc1` gave KAT2A inh -11%, ALOX12 inh 18%, PLK1 PBD block 30µM* and VDR inhibitor -9%.
Cc1onc(-c2ccccc2)c1C(=O)N/N=C/c1cccc(O)c1 was read as KAT2A inh 0%, ALOX12 inh -16%, PLK1 PBD block -17% and VDR inhibitor -18%.
